Drawing on PubChem BioAssay AID485298 (National Center for Advancing Translational Sciences (NCATS), 2010), this text covers Potency for 31 compounds.

Several values for one entry are separate records, joined by “and”; a condition that tells them apart may be missing. Equal entries are not always repeated. Among all 320,000 compounds or so, about 740 (0.23%) were called active. Entries that show only a call come without a potency. About 2% were inconclusive and are not listed. This is one part of a sample in which actives are shown more often than they occur. The call rests on the fitted dose curve; in most records, active means well fitted activation curve with a large enough effect; inconclusive means small, poorly fitted or top-dose-only effect; inactive means no such curve, though single readings can be large or run the other way. The source holds several records for some structures; these can differ, active in one and inactive in another.
Potency means the concentration at half of the fitted maximal effect.

A short description of this assay: qHTS Assay for Small Molecule Inhibitors of Mitochondrial Division or Activators of Mitochondrial Fusion. Further: nearly all actives have a fitted effect of over 45% in size. Particulars: S. cerevisiae fusion-defective mutant growth rescue, CellTiterGlo 48 h; series mostly up to 46.1 µM. A digest of the protocol: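 Luminescent cell viability in 1536-well qHTS format served as the measure of rescued growth in ts fusion-mutant S. cerevisiae cultured on non-fermentable YPEG for 48 hours at 37C.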
Regarding `O=C(CN1C(=O)S/C(=C\c2ccccc2F)C1=O)NCCCn1ccnc1`, the Potency entry is “inactive”. The entry for `CCCC(C)NC(=O)C1CCN(C(=O)C2CC(=O)N(c3ccc(C)cc3)C2)CC1` (stereo unspecified) is “inactive”; for `CS(=O)(=O)N1CCN=C1SCc1ccc(F)cc1` it is “inactive”; for `Cc1cc(-c2nnc(CCC(=O)NC(c3ccccc3)c3ccccc3)o2)no1` it is “inactive”.

Consider `CCCC1=Nc2cc(C(=O)NCc3ccco3)ccc2Sc2ccccc21`, for which the Potency is 31.6 µM (active). Under `CCC(C)(C)n1nnnc1CN1CCN(c2nc3ccc(C)cc3cc2C#N)CC1` stands “inactive”.

`COc1ccc(OC)c(S(=O)(=O)n2c([N+](=O)[O-])cnc2C)c1`: the Potency entry is “inactive”. The entry for `CSCCC(NC(=O)c1ccccc1)C(=O)N1CCCCCCC1` (stereo unspecified) is “inactive”; for `CCc1ccc(N(C(=O)c2csnn2)C(C(=O)NC2CCCCC2)c2cccnc2)cc1` (stereo unspecified) it is “inactive”.

For `COc1cc(NC(=O)CSc2nc3nc(C)c(Cc4ccc(C)cc4)c(C)n3n2)cc(OC)c1OC`, the Potency result was “inactive”. Turning to `COc1cc2ccccc2cc1C(=O)Nc1ccccc1C`, the Potency result was “inactive”. Turning to `O=C(N/C(=C\c1ccc([N+](=O)[O-])cc1)C(=O)N1CCCCC1)c1ccco1`, the Potency result is “inactive”.

For the compound `CCOc1ccc(/C=N/OCC(=O)NCc2cccs2)cc1`, the Potency result was “inactive”. Consider `Cc1c(C(=O)N2CCCc3ccccc32)oc2ccccc12`, for which the Potency entry was “inactive”. For the compound `CSCCC(NS(=O)(=O)c1ccc(C)cc1)C(=O)N1CCCC1` (stereo unspecified), the Potency is 35.5 µM (active). Under `CC(C)Nc1ncnc2c1nnn2Cc1ccccc1` stands “inactive”; under `Cc1cc(C(=O)Nc2nnc(C3CC3)s2)c(C)s1`, “inactive”. The entry for `CCCN1C(=O)C(O)(CC(=O)c2ccc(CC)cc2)c2cc(Br)ccc21` (stereo unspecified) is “inactive”; for `CCCS(=O)(=O)N1CCCC(C(=O)N2CCN(c3ccccc3)CC2)C1` (stereo unspecified) it is “inactive”.

`CC1CN/C(=C\C(=O)c2ccc(Br)cc2)C(=O)N1` (stereo unspecified): the Potency was 12.6 µM (active). Under `CC1CCN(C(=O)c2ccc(CSc3ccc(Cl)cc3)cc2)CC1` stands “inactive”.

Regarding `Cc1ccc(NC(=O)c2cc([N+](=O)[O-])ccc2Cl)c(O)c1`, the Potency entry was “inactive”.

For the compound `Cc1ccc(SCCC(=O)OCC(=O)Nc2ncc(Cl)cc2Cl)cc1`, the Potency result was “inactive”. The figure for `O=C(N/N=C/c1c(Cl)[nH]c2ccccc12)c1sc2ccccc2c1Cl` is 15.8 µM (active).

Take `C=CCn1c(CCNC(=O)c2ccccc2F)nnc1SCC(=O)Nc1ccc(OC)cc1`: the Potency entry was “inactive”.

Take `Cc1ccc(S(=O)(=O)N2CCCC(C(=O)N3CCN(C)CC3)C2)cc1` (stereo unspecified): the Potency result was “inactive”. For the compound `C[N+](C)(CCCCCC[N+](C)(C)CCCN1C(=O)c2cccc3cccc(c23)C1=O)CCCN1C(=O)c2cccc3cccc(c23)C1=O`, the Potency entry was “inactive and 16.4 µM (active)”. Under `CCC(C)C(NC(=O)C1CCC(=O)N1C(=O)OCc1ccccc1)C(=O)NC(C(=O)N1CCCC1C(N)=O)C(C)CC` (stereo unspecified) stands “inactive”.

With `Cc1cc(F)ccc1S(=O)(=O)Nc1ncnc2scc(-c3ccc(F)cc3)c12`, the Potency entry was “inactive”. Under `OCC[C@H]1C[C@H](O)[C@@H](O)[C@]2(CCc3ccccc3O2)O1` stands “inactive”. The entry for `Cc1cccc(C(=O)Nc2ccc(-c3nc4ncccc4o3)cc2C)c1` is “inactive”.
